Screening data as filed in PubChem.
A selection: hits, their analogues and other compounds. The true share with any hit is near 19%.
IL-1B inflam inh = inhibitors of inflammasome signaling (IL-1 beta secretion); THP-1 LPS/ATP IL-1B secretion, AlphaLISA, 16 h; hits give low values; activity change, % at 57.5 µM; 4.7% of 360,000 active; AID 743279; in the data active = activity change below about -50%; inconclusive = mostly about -30% to -49%
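Secreted IL-1B measured by AlphaLISA bead assay after 16 h compound exposure of THP-1 cells; compounds (final up to 57.5 uM) added 1 h before LPS (250 ng/mL) and ATP (1.25 mM) stimulation; lower signal means less secretion.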
DT40 TDP1 no CPT = qHTS for Inhibitors of human tyrosyl-DNA phosphodiesterase 1 (TDP1): qHTS in cells in absence of CPT | 15% of 420,000 active | DT40 Tdp1-/- hTDP1 cells, no CPT, ATP luminescence, 48 h | Potency, µM (top dose mostly 46.2 µM), usual class: inhibitors; also: nearly all actives have a fitted effect of over 55% in size
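No-CPT arm: Tdp1-/-;hTDP1 DT40 cells (400/well) plus compounds, incubated ≥48 hr at 37 °C. Readout CellTiter-Glo luminescence.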
Chronic BCR inh = inhibitors of chronic active B-cell receptor signaling | Potency, µM (series often up to 46.1 µM), actives largely listed as inhibitors | ABC-DLBCL IkBa-CBG/CBR reporter, luminescence ratio, 4 h | 0.05% of 340,000 active; active = well fitted inhibition curve with a large enough effect in the signal ratio, with a control signal flat, not every such curve was filed as active; inconclusive = small, poorly fitted or top-dose-only effect, or effect the other way, or a change in a side signal; the % refers to the signal ratio
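TMD8 human ABC-DLBCL cells with doxycycline-inducible IκBα–green luciferase fusion and unfused red luciferase, in 0.5% FBS medium; compounds up to 46 uM, 4 h at 37C. Green/red luminescence ratio, filter-overlap corrected, fitted to concentration-response curves.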
SW480 rerep = DNA re-replication induction in SW480 cells; AID 624297; SW480 DNA re-replication, Hoechst DNA content imaging, 48 h; 1.8% of 340,000 active; Potency, µM (doses to about 46.1 µM), actives largely listed as activators; also: nearly all actives have a fitted effect of over 55% in size
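Readout is total intensity of Hoechst-stained nuclei, excited at 405 nm and collected at 500-530 nm. Compound treatment lasted 48 hr at 37 C in 5% CO2 before staining.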
DT40 TDP1 CPT = growth inhibition of DT40 Tdp1-/-;hTDP1 cells with camptothecin (screen for TDP1 inhibitors). chicken DT40 Tdp1-/-;hTDP1 cells + 20 nM CPT, ATP luminescence, 48 h. Potency, µM (titrated, usually from 46.2 µM), usual class: inhibitors. 12% of 420,000 active; also: nearly all actives have a fitted effect of over 55% in size
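Cell growth measured by CellTiter-Glo luminescence after a minimum 48 h, 37 C compound exposure with 20 nM CPT in Tdp1-knockout DT40 cells stably expressing hTDP1, seeded 400/well; qHTS titration format.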
MCF10A rereplic = DNA re-replication induction in MCF 10a cells | MCF 10A DNA re-replication, Hoechst nuclear intensity, 48 h | 2.9% of 350,000 active | Potency, µM (series often up to 46.1 µM), hits mostly activators | AID 624296; also: nearly all actives have a fitted effect of over 50% in size
Hits are given with their value; n = inactive; u = inconclusive; x = no result shown. Unless noted, calls follow the shape of the dose curve; as a rule, active = well fitted curve in the direction sought with a large enough effect; inconclusive = small, poorly fitted or top-dose-only effect, or another doubt; inactive = no such curve, though single readings can be large; an effect the other way counts as inactive or inconclusive.

SMILES | IL-1B inflam inh | DT40 TDP1 no CPT | Chronic BCR inh | SW480 rerep | DT40 TDP1 CPT | MCF10A rereplic
CCOc1ccccc1NC(=O)c1nnn(-c2ccc3c(c2)OCCO3)c1N | u | u | u | u | u | n
Cc1cc2oc(=O)cc(C)c2c2occ(-c3ccc(Cl)cc3)c12 | x | n | x | x | n | x
CC(=O)Nc1sc2c(c1C#N)CCC2 | n | n | n | n | n | n
COc1ccccc1OCC(=O)N/N=C/C=C/c1ccc([N+](=O)[O-])o1 | -100 | 7.3µM | n | u | 6.5µM | u
CCC(=O)NC(=S)Nc1ccc(NC(=O)COc2ccc([N+](=O)[O-])cc2)cc1 | n | 23µM | n | n | u | n
O=C(O)c1cc(S(=O)(=O)N2CCOCC2)ccc1N1CCCCC1 | n | n | n | u | n | n
COC(CC(=O)NNC(=S)Nc1ccc(Cl)cc1)OC | n | 18µM | n | n | 18µM | n
COc1ccccc1N1CCN(CC(=O)Nc2c(C)n(C)n(-c3ccccc3)c2=O)CC1 | n | n | n | n | n | n
O=C(NCCc1c[nH]c2ccccc12)c1cc2sccc2n1Cc1ccccc1 | n | 21µM | n | n | 23µM | n
CCOc1cccc(CNCCO)c1OCc1ccc(Cl)cc1 | -54.7 | u | n | n | u | n
CC(CCc1ccccc1)NC(=O)/C=C/c1ccccc1 (configuration not stated) | n | u | u | n | n | u
COc1ccc(OC)c(NC(=O)c2cccnc2Sc2ccccc2)c1 | n | n | u | n | n | n
COc1ccc(CN2CC[C@H]3C=CC[C@@H](C(=O)Nc4ccc(Cl)c(C(F)(F)F)c4)[C@H]3C2=O)cc1OC | u | 11µM | x | n | u | n
CC1(C)CC(=O)C(CSC(=O)c2ccccc2)C(=O)C1 | n | 13µM | x | x | 13µM | x
O=C(c1ccoc1)N1CCN(c2cc(-c3cccnc3)nc3cc(-c4cccc(Cl)c4)nn23)CC1 | u | 7.31µM | x | x | 18.4µM | x
Cc1ccccc1NC(=O)CSc1nc2nccnc2c(=O)n1CCc1c[nH]c2ccccc12 | x | 12µM | x | x | 23µM | x
CCOc1ccccc1C(=O)OC(C)C(=O)Nc1ccc(S(=O)(=O)N2CCCC2)cc1 (configuration not stated) | n | u | n | n | n | n
CN(C)CCO[C@@H](c1ccc(Cl)cc1)c1ccccn1 | n | n | n | n | n | n
O=C(c1cc(-c2ccco2)on1)N1CCN(C(c2ccccc2)c2ccccc2)CC1 | n | 16µM | n | 4µM | 16µM | u
CCN(CC)C(=O)c1cccc(-c2csc(C(O)c3ccc(OC)cc3)n2)c1 (configuration not stated) | n | 18µM | x | x | 16µM | x
O=C(CN1CCN(c2ccc(F)cc2)CC1)N1CCOCC1 | n | n | n | n | n | u
COc1ccc(Cn2nnnc2C(c2ccc(C)cc2)N2CCN(C3CCCC3)CC2)cc1 (configuration not stated) | u | 9.2µM | n | n | 16µM | n
CC1CN(C(=O)/C=C/c2ccc([N+](=O)[O-])s2)CC(C)O1 (configuration not stated) | n | 15µM | n | 8.2µM | u | u
CCc1ccc2c(c1)c(=O)c(C(=O)c1ccc(C)cc1)cn2CC(=O)Nc1ccc2c(c1)OCCO2 | x | n | x | x | n | x
COc1ccc(CC(=O)N2N=C(C)CC2(O)c2cccnc2)cc1OC (configuration not stated) | n | n | n | n | n | n
Cc1cc(C)cc(N2C(=O)CC(Sc3ncn[nH]3)C2=O)c1 (configuration not stated) | n | 1.5µM | n | u | 2.6µM | n
Cc1cc(-c2nnc(SCC(=O)Nc3nc(-c4ccccc4)cs3)o2)no1 | n | u | u | n | 15µM | n
COc1ccc(N2CC(C(=O)Nc3ccccc3N3CCCC3)CC2=O)c(OC)c1 (configuration not stated) | n | 4.6µM | n | 21µM | 2.9µM | u
O=C(CC1CC2CCC1C2)N1CCN(S(=O)(=O)c2ccc(C(F)(F)F)cc2)CC1 (configuration not stated) | n | u | x | x | n | x
